Source: PubChem
TDP1 cell CPT: qHTS for Inhibitors of human tyrosyl-DNA phosphodiesterase 1 (TDP1): qHTS in cells in presence of CPT. chicken DT40 Tdp1-/-;hTDP1 cells + 20 nM CPT, ATP luminescence, 48 h. Potency, µM (series often up to 46.2 µM), for the others: top-dose activity change, negative = growth inhibition, usual class: inhibitors. 420,000 compounds, 12% hits. AID 686979, 2013; note: potency is the fitted concentration of half-maximal effect; nearly all actives have a fitted effect of over 55% in size
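Chicken DT40 Tdp1-/- cells complemented with human TDP1, 400 cells/well, exposed to compounds plus 20 nM camptothecin for at least 48 h at 37 C; viability read as ATP content by CellTiter-Glo luminescence.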
IL1B secr inh: qHTS for Inhibitors of Inflammasome Signaling: IL-1-beta AlphaLISA Primary Screen. THP-1 LPS/ATP IL-1B secretion, AlphaLISA, 16 h; stronger effect = lower value. activity change, % at 57.5 µM. 360,000 compounds, 4.7% hits; in the data active = activity change below about -50%; inconclusive = mostly about -30% to -49%
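THP-1 cells pretreated 1 hr with compounds (up to 57.5 uM final), then stimulated with LPS (250 ng/mL final) plus ATP (1.25 mM final); secreted IL-1B measured by AlphaLISA after 16 hr, decreased signal indicating inhibition.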
ALOX12 inh: Primary qHTS assay for inhibitors of human arachidonate 12S-lipoxygenase (ALOX12): Round 2. Polyunsaturated fatty acid lipoxygenase ALOX12 (Homo sapiens), P18054. purified 12hLO, xylenol orange hydroperoxide absorbance. Potency, µM (series often up to 108 µM), without a hit: top-dose activity change, negative = inhibition, most hits filed as inhibitors. 580,000 compounds, 1.1% hits. AID 1671190, 2021; note: potency is the fitted concentration of half-maximal effect
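Hydroperoxide product was detected by ferrous iron/xylenol orange as the 573 to 405 nm absorbance ratio. Arachidonic acid at 40 uM (final) was turned over for 30 min at room temperature by 150 nM human 12hLO, pH 7.0 Hepes buffer, after 15 min compound preincubation.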
DT40 TDP1 no CPT: qHTS for Inhibitors of human tyrosyl-DNA phosphodiesterase 1 (TDP1): qHTS in cells in absence of CPT. DT40 Tdp1-/- hTDP1 cells, no CPT, ATP luminescence, 48 h. Potency, µM (titrated, usually from 46.2 µM), for inactives: top-dose activity change, negative = growth inhibition, most hits filed as inhibitors. 420,000 compounds, 15% hits. AID 686978, 2013; note: potency is the fitted concentration of half-maximal effect; nearly all actives have a fitted effect of over 55% in size
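Seeded 400 DT40-hTDP1 cells/well (vehicle DMSO, no 20 nM CPT); pinned compounds; ≥48 hr at 37 °C; CellTiter-Glo luminescence as viability measure.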
HT1080-NT tox: qHTS for induction of synthetic lethality in tumor cells producing 2HG: qHTS for the HT-1080-NT fibrosarcoma cell line; HT-1080-NT fibrosarcoma viability, CellTiter-Glo ATP luminescence, 48 h; Potency, µM (series often up to 46.1 µM), inactives show at the highest dose activity, negative = less viability, most hits filed as cytotoxic; 360,000 compounds, 1.6% hits; AID 686970, 2013;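 note: NT is the 2HG producing partner of a matched IDH1 knockdown line; potency is the fitted concentration of half-maximal effect; 0% = DMSO-treated cells and -100% = media-only wells without cells; nearly all actives have a fitted effect of over 55% in size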
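750 cells/well, RPMI + 5% FBS; 2 h settle, compound pin-transfer, 48 h at 37 degrees C. CellTiter-Glo 10 min RT, luminescence. Normalized to DMSO and media-only wells.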
HT1080 IDH1KD tx: qHTS for induction of synthetic lethality in tumor cells producing 2HG: qHTS for the HT-1080-IDH1KD cell line | 360,000 compounds, 2% hits | HT-1080 IDH1 knockdown viability, ATP luminescence, 48 h | Potency, µM (highest dose often 46.1 µM), for the others: top-dose activity, negative = toxicity, most hits filed as cytotoxic;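 note: potency is the fitted concentration of half-maximal effect; 0% = DMSO wells and -100% = cell-free medium wells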
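In this qHTS, HT-1080 cells depleted of IDH1 are exposed for 48 h at 37 °C to compound titrations. Toxicity is scored from CellTiter-Glo luminescence, with DMSO as full viability and medium alone as none.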
* = called active by the depositor; ? = inconclusive; . = not tested or not shown; ! = repeats disagree; [ ] = remark or other dose. The sample as a whole holds a higher share of hits than the screen did. Unless noted, calls come from the whole dose curve; as a rule, active = well fitted curve in the direction sought with a large enough effect; inconclusive = small, poorly fitted or top-dose-only effect, or another doubt; inactive = no such curve, though single readings can be large; an effect the other way counts as inactive or inconclusive. Unless noted, % is set by controls: 0 for no effect and ±100 for the full control effect.

SMILES	TDP1 cell CPT	IL1B secr inh	ALOX12 inh	DT40 TDP1 no CPT	HT1080-NT tox	HT1080 IDH1KD tx
Cc1[nH]n2c(=O)cc(-c3ccc([N+](=O)[O-])cc3)nc2c1-c1ccccc1	12µM*	37	?	7.3µM*	16µM*	16µM*
Cc1ccc(S(=O)(=O)ON2C(=O)c3ccccc3C2=O)c(C)c1	0.82µM*	-78*	?	1µM*	?	?
CCOc1ccc(Cl)cc1-c1cc(C(=O)NCCOC)[nH]n1	?	-16	8%	?	8%	8%
O=C(O)CC1CCN(Cc2ccccc2)CC1	.	.	-29%	.	.	.
Cc1cc(C)cc(OCCSc2nc3ccc(NC(=O)c4cccs4)cc3s2)c1	?	.	-21%	21µM*	.	.
O=C(CCc1c[nH]c2ccccc12)NC1(c2ccccc2)CCC1	.	.	-43%	.	.	.
O=C(Cn1[nH]c(=O)c2ccccc2c1=O)N1CC=C(c2ccccc2)CC1	11µM*	-12	?	16µM*	-20%	-18%
CCOc1ccccc1Nc1nnc(-c2cc3cc(OC)ccc3oc2=O)s1	8.2µM*	.	-12%	7.3µM*	.	.
CCN(Cc1ccccc1)C(=O)c1ccc(N(C)S(=O)(=O)c2ccc(C)cc2)cc1	18µM*	-3	?	15µM*	-5%	-9%
O=C(NC12CC3CC(CC(C3)C1)C2)c1ccc(Br)o1	-8%	15	37%	?	-11%	-24%
CCOc1ccc(CCNC(=O)CCNC(=O)c2ccco2)cc1OCC	-24%	-7	3%	20%	-1%	6%
CCOc1ccc(OCC(O)CNC2CCN(Cc3ccccc3)CC2)cc1 (stereo unspecified)	5.8µM*	?	8%	9.2µM*	?	?
COCCNC(=O)[C@H]1C[C@H](Oc2ccccc2)CN1Cc1cccc(C)c1	.	.	27%	.	.	.
CCOc1ccc(-n2cc(-c3ccccc3)c3c(=S)nc[nH]c32)cc1	15µM*	9	?	?	?	0%
COc1cccc(NC(=O)CCN2CCN(c3ccccc3F)CC2)c1	-29%	5	-33%	-12%	1%	-2%
CCN1C(=NCc2cc(OC)c(OC)c(OC)c2)N[C@@H](c2ccccc2)C(C(=O)OC)=C1C	?	-13	.	-16%	7%	3%
COc1ccc(CNC(=O)C2CCN(c3nc4ccccc4nc3OC)CC2)cc1	.	.	-6%	.	.	.
Cc1csc2nc(O)c(C(=O)NC3CCCCC3C)c(=O)n12 (stereo unspecified)	?	26	6%	18µM*	-16%	-4%
CCOC(=O)N1CCN(C(=O)C2CCCN(S(=O)(=O)c3ccc(F)cc3)C2)CC1 (stereo unspecified)	?	-10	6%	-21%	29%	2%
Cc1ccc(Cn2c(Sc3ncccn3)nc3c2c(=O)[nH]c(=O)n3C)cc1	?	15	?	16µM*	?	-8%
CSc1ccc(CCNC(=O)c2ccc(CS(=O)Cc3ccc(Cl)cc3)o2)cc1 (stereo unspecified)	?	?	?	21µM*	-9%	-23%
Cc1ccc(-n2ncc3c(N4CCCC(C)C4)ncnc32)c(C)c1 (stereo unspecified)	8.2µM*	-11	5%[57.4 µM]	7.3µM*	16%	6%
CC(C)C(=O)NCCNC(=O)c1ccc2ccccc2n1	.	.	-8%	.	.	.
CC(=O)c1ccc(NC(=O)CSc2ccc3nc(-c4ccccc4)cn3n2)cc1	?	.	-25%	26µM*	.	.
